Luciferase inh: Firefly luciferase inhibition profiling of diverse chemical library using quantitative high-throughput screening; Luciferin 4-monooxygenase (Photinus pyralis), P08659; purified P. pyralis luciferase, luminescence, biochemical; Potency, µM (highest dose often 115 µM), most hits filed as inhibitors; actives 2.5% (n = 76,000); AID 1347043, 2019; also: nearly all actives have a fitted effect of over 65% in size
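Purified 10nM P. pyralis luciferase with 10uM D-luciferin and 10uM ATP in 50mM Tris acetate pH 7.5, 10mM Mg acetate, 0.01% Tween-20, 0.05% BSA. qHTS titration; luminescence read by CCD imager.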
NPR1 antag: Natriuretic polypeptide receptor (hNpr1) antagonism - Primary qHTS. Potency, µM (titrated, usually from 46.3 µM), for the others: at the top dose activity change, negative = inhibition, most hits filed as inhibitors. Atrial natriuretic peptide receptor 1 (Homo sapiens), P16066. HEK293 hNpr1 GloSensor cGMP, ANP-stimulated luminescence. actives 1.6% (n = 76,000); calls by dose curve; also: nearly all actives have a fitted effect of over 60% in size
Target sequence (P16066 whole entry, looked up): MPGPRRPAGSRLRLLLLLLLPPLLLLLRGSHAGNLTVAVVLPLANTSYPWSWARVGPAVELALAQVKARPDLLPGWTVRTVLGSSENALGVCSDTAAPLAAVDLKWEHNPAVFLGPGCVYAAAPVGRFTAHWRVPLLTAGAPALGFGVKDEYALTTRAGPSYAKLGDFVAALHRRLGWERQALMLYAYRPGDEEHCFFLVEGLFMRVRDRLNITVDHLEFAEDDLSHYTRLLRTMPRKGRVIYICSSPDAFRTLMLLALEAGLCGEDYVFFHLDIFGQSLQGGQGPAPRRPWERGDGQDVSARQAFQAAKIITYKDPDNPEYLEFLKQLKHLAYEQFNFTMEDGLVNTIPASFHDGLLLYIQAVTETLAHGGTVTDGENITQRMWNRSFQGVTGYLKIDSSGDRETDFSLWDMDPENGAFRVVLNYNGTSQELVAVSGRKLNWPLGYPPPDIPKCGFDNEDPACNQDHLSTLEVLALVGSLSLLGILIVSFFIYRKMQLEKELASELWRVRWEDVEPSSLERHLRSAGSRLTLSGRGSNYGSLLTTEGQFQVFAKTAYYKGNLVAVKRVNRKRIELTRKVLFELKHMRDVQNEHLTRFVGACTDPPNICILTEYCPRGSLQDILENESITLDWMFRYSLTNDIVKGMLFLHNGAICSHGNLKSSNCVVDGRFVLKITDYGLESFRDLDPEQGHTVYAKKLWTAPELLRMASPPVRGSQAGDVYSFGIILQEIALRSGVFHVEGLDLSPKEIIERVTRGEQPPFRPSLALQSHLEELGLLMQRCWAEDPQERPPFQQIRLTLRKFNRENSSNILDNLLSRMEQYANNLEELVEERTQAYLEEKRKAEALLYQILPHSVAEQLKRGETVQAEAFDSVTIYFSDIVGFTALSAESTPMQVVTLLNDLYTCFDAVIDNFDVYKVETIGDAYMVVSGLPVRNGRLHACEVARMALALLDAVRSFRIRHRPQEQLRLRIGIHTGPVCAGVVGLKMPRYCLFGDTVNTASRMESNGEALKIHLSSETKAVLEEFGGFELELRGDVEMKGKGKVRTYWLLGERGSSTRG
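Compound pre-incubated 30 min at room temperature on GloSensor-loaded HEK293 cells stably carrying hNpr1 and the pGS-40F cGMP biosensor. Stimulation uses hNppA at 0.1 nM final; luminescence is taken at baseline and 20 min post-agonist.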
HEK cytotox: Cytotoxic Profiling in HEK 293 Cell Line of Diverse Libraries Using Quantitative High-Throughput Screening; AID 1345083, 2018; actives 6.6% (n = 94,000); HEK 293 viability, ATP luminescence (CellTiter-Glo), 48-72 h; Potency, µM (doses to about 115 µM), for inactives: top-dose activity change, negative = cytotoxicity, usual class: inhibitors; also: nearly all actives have a fitted effect of over 60% in size
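HEK 293 cells at 250 cells/well were exposed to compounds by pintool transfer for 48 or 72 hr at 37 degree Celsius, 5% CO2. Viability was read as ATP-coupled luminescence with CellTiter-Glo after 10 min at room temperature.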
3T3 cytotox: Cytotoxic Profiling in NIH 3T3 Cell Line of Diverse Libraries Using Quantitative High-Throughput Screening | Potency, µM (highest dose often 96.7 µM), for the others: at the top dose activity change, negative = cytotoxicity, hits mostly inhibitors | NIH 3T3 viability, CellTiter-Glo ATP luminescence, 48-72 h | actives 4.3% (n = 94,000); also: nearly all actives have a fitted effect of over 55% in size
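Cytotoxicity is measured as loss of cellular ATP: NIH 3T3 cells (400/well) are exposed to compound for 48 or 72 hr at 37 °C, then CellTiter-Glo luminescence is imaged after 10 min at room temperature.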
* = called active by the depositor; i = inactive; ? = inconclusive; . = no result shown; ! = a repeat was not active; [ ] = dose if it differs, or a comment. The list is not random: actives were taken first. Their share in the collection is about 11%. Unless noted, calls follow the shape of the dose curve; as a rule, active = well fitted curve in the direction sought with a large enough effect; inconclusive = small, poorly fitted or top-dose-only effect, or another doubt; inactive = no such curve, though single readings can be large; an effect the other way counts as inactive or inconclusive. % is scaled to controls: 0 for no effect and ±100 for the full control effect; potency is read from the fitted curve at half-maximal effect.

SMILES	Luciferase inh	NPR1 antag	HEK cytotox	3T3 cytotox
O=C(CCc1c[nH]c2ccccc12)NCC12CCCC=C1N(CC1CC1)C(=O)CC2 (stereo not drawn)	i	-1%	?	-29%
COC(=O)CNC(=O)c1cn2cc(-c3cccc(OC)c3)sc2n1	.	.	-19%	?
O=C(C1CCCN1C(=O)C1CCCC1)N1CCC(N2Cc3cccn3C2=O)CC1 (stereo not drawn)	.	.	i	-4%
CNC(=O)CCn1ncc2cc(OCc3ccccc3-c3ccc(OC)cc3C)ccc21	?	-2%[70.6 µM]	100µM*	?
O=C(c1ccccc1Cl)N1CCC2(C1)C(=O)N(CCc1ccccc1)c1ccccc12 (stereo not drawn)	i	62%	40µM*!	?
O=C(NCC1CC1)c1cc(-c2cccs2)c2cccn2n1	.	.	71µM*	?
CC(=O)N1CCCN(c2ccc3nnc(C)n3n2)CC1	.	.	1%[172 µM]	-30%[138 µM]
CS(=O)(=O)c1ccc(O[C@H]2COCCN(C3CCC3)C2)cc1	i	3%[70.6 µM]	-23%[172 µM]	-20%[174 µM]
COc1ccc(-c2cc(N3CCCN(C(=O)c4cc5ccccc5[nH]4)CC3)n[nH]2)cc1	?	-19%	45µM*	35µM*
COc1ccc(CN2CCCCCNC(=O)CC2c2ccccc2)cc1Cn1ccnc1 (stereo not drawn)	i	-30%	35µM*	40µM*
Cc1ccc(C2NC(=O)N(CC(=O)Nc3ccc(F)c(F)c3)C3=C2C(=O)OC3)cc1 (stereo not drawn)	i	-13%	20µM*	?
O=C(CCC[C@H]1NC[C@@H]2C[C@H]1CN(Cc1ccccc1)C2)NCc1ccc(N2CCOCC2)cc1	i	-12%	-5%	-5%
C#CCNC(=O)c1ccc2nnc(-c3cncc(Cl)c3)n2c1	.	.	i	2%[138 µM]
CN1CC(=O)N(C2CCC2)Cc2c1ncnc2N1CCC(Cc2ccccc2)CC1	i	-11%	?	45µM*
O=C(c1cc(Cl)ccc1Cl)N1CCN(c2cc(-c3cccs3)[nH]n2)CC1	i	?	45µM*	?
O=C(Nc1ccc(C(F)(F)F)cc1)N1CCCC(Cn2c(C3CC3)nc3cccnc32)C1 (stereo not drawn)	i	-19%	40µM*	32µM*
Cn1cccc1C(=O)N1CC(F)(F)C[C@H]1c1nnc(C2CC2)o1	i	12%	i	3%
O=C(c1c(F)cccc1F)N1CCC(n2cc(-c3nc(-c4ccccc4)no3)nn2)CC1	i	1.1µM*	?	?
O=C1OCC2(CCN(Cc3ccccc3O)C2)N1Cc1ccccc1 (stereo not drawn)	i	1%[70.6 µM]	?	?
COc1ccccc1C(=O)N1CCCn2nc(C)c(-c3ccccc3-c3ccccc3)c21	i	-1%[70.6 µM]	89µM*	?
COc1ccc(CC(=O)N2CC(N3C(=O)c4c(c(C)nn4-c4ccccc4)C3C)C2)cc1 (stereo not drawn)	.	.	40µM*	?
OC[C@@H]1CN(C2CCCC2)C[C@H]1c1nc(-c2ccncc2)no1	25µM*	-2%	i	-12%
Cc1ccccc1Nc1cnc2ccc(N3CCOCC3)nn12	i	?	56µM*	?
COc1ccc(NC(=O)Cc2c[nH]c3ncc(-c4ccccc4)cc23)cc1	i	-26%[70.6 µM]	-16%[172 µM]	?
CCOC(=O)c1ccc(NC(=O)N2Cc3[nH]cnc3C[C@H]2c2nc(-c3ccncc3)no2)cc1	i	-5%	-11%	?
SMILES	Luciferase inh	NPR1 antag	HEK cytotox	3T3 cytotox
COc1ccc(C(=O)N2CCCC(n3cc(-c4nc(C(C)C)no4)nn3)C2)cc1 (stereo not drawn)	i	-1%	-29%	-23%
Cc1noc(C)c1-c1cc2cc(C(C)C)oc2c(NCCN2CCOCC2)n1	i	3%[70.6 µM]	?	?
FC(F)(F)c1ccc2nc([C@H]3CCN(Cc4ccc(Cl)cc4)C3)[nH]c2c1	?	?	22µM*	?
COc1ccc(-c2nc(C)nc3c2CCN([S+](=O)([O-])c2ccccc2)CC3)cc1	i	6%	-22%	-29%
CC1=NS(=O)(=O)N(Cc2ccccc2)C=C1C(=O)OCc1noc(C2CCCC2)n1	i	-25%	?	?
O=C1NCCCc2[nH]c(-c3cnn(-c4cccc(F)c4)c3)nc21	22µM*	-21%	?	-24%
N#Cc1cccc(S(=O)(=O)N[C@H]2[C@H](O)[C@H](O)C[C@@H]2c2ccc(C(F)(F)F)cc2)c1	i	1%[70.6 µM]	-15%[172 µM]	-5%[138 µM]
COc1ccc(-c2noc([C@@H]3C[C@@H](O)CN3Cc3ccc(C)cc3)n2)cc1	?	0%[70.6 µM]	?	-9%[174 µM]
CCc1nc2c(c(-c3ccc(OC)cc3)n1)CN(C(=O)c1ccc3c(c1)OCO3)CC2	.	.	-7%	40µM*
CSc1ccc(-c2cccc(C(=O)NCC(=O)NCc3cccnc3)c2)cc1	.	.	22µM*	?
COCc1noc(CC2CCOC3(CCN(C(=O)c4cc5ccccc5[nH]4)CC3)C2)n1 (stereo not drawn)	i	-7%	?	?
COc1cc(-c2cnc3n[nH]c(-c4ccc(F)cc4C)c3n2)ccn1	i	-5%[70.6 µM]	79µM*	?
COc1ccc(-c2cn3cc(C(=O)NCc4cccc(C(F)(F)F)c4)nc3s2)cc1	.	.	35µM*	?
CC1CCN(C(=O)c2cc3c(s2)CCC(C(=O)NCCCN2CCOCC2)C3)CC1 (stereo not drawn)	i	-2%	?	-31%
O=C(NCc1ccc(Cl)cc1)C1CCN(c2nccc(Nc3ccccc3F)n2)CC1	.	.	18µM*	28µM*
COc1cccc(-c2ccc(CN3CCCC(NC(=O)C(C)C)C3)cc2)c1 (stereo not drawn)	.	.	40µM*	?
CC(C)N1CC(C(=O)NCc2cccs2)NC1=O (stereo not drawn)	.	.	-13%[172 µM]	-30%[138 µM]
CCOc1ccc(NC(=O)CCC2CCCN(S(=O)(=O)c3cccc(F)c3)C2)cc1 (stereo not drawn)	.	.	35µM*	-22%
Cc1ccccc1C(=O)NC[C@@H]1CC[C@H]2C[C@@H]1C2(C)C	i	-5%[70.6 µM]	?	?
COc1cccc(NC(=O)C2(C)CCCc3cnc(N(C)C)nc32)c1 (stereo not drawn)	i	-3%[70.6 µM]	?	?
Cc1cccc(C)c1N1C(C(=O)OC(C)(C)C)=C(O)c2ccccc2S1(=O)=O	.	.	?	20µM*
COc1ccc(-c2cc(CC3(NC4CCN(C(C)=O)CC4)COC3)no2)cc1	i	-1%[70.6 µM]	?	-23%[174 µM]

Assay outcomes deposited in PubChem by National Center for Advancing Translational Sciences (NCATS).
